IDE exosite FP – exo-site inhibitors of human insulin-degrading enzyme. purified IDE, FL-6b probe fluorescence polarization; hits give low values. hit rate 6.3% among 17,000. z-score at 20 µM;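 active = z-score of -3 or lower, meaning strong loss of probe binding signal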;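 note: His-tagged human IDE residues 42-1019 made in E. coli with 30 nM FL-6b probe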
An asterisk follows results filed as active; ! = not confirmed by another sample. This is one part of a sample in which hits are shown more often than they occur.

SMILES	IDE exosite FP
Cc1ccccc1-c1ccc([C@@H]2[C@H](CO)N3CCCCN(C(=O)Nc4cccc(F)c4)C[C@@H]23)cc1	0.19
OC[C@@H]1[C@H](c2ccc(-c3ccccc3)cc2)[C@H]2CN(Cc3cncnc3)CCCCN12	0.118
Cc1ccccc1S(=O)(=O)N1CC(=O)N2[C@H](C1)[C@H](c1ccc(C#CCN(C)C)cc1)[C@@H]2CO	1.3
COc1ccc(C#Cc2ccc([C@@H]3[C@H](CO)N4CCCCN(S(=O)(=O)c5ccccc5)C[C@@H]34)cc2)cc1	1.17
O=C(Cc1cccnc1)N1CC(=O)N2[C@H](C1)[C@@H](c1ccc(-c3cccc(F)c3)cc1)[C@@H]2CO	-6.96*
N#C[C@@H]1N[C@@H](CO)[C@H]1c1ccc(C#CC2CCCC2)cc1	3.32
CCS(=O)(=O)N1CCCCN2[C@@H](CO)[C@H](c3ccc(C#Cc4ccccc4OC)cc3)[C@@H]2C1	-5.88*
CN1C(=O)c2cc(NC(=O)Nc3ccccc3Cl)ccc2OC[C@H]2O[C@H](CC(=O)O)CC[C@@H]21	-6.19*
O=C(C1CCOCC1)N1CC(=O)N2[C@H](C1)[C@@H](c1ccc(-c3ccccc3F)cc1)[C@@H]2CO	-8.97*
Cc1cccc(-c2ccc([C@@H]3[C@@H](CO)N4CCCCN(S(=O)(=O)c5ccccc5F)C[C@@H]34)cc2)c1	-27.2*
C[C@@H]1CCCCO[C@H](CN(C)C(=O)Cc2ccccc2)[C@H](C)CN([C@H](C)CO)C(=O)c2cc(NS(C)(=O)=O)ccc2O1	0.613
Cn1cnc(S(=O)(=O)N2CCCCN3[C@H](C2)[C@@H](c2ccc(-c4cccc(F)c4)cc2)[C@@H]3CO)c1	0.693
C/C=C/c1ccc([C@H]2[C@@H](CNC(=O)c3ccccn3)N(C(=O)CC)[C@H]2CO)cc1	3.15
N#C[C@@H]1[C@@H](c2ccc(C#Cc3ccccc3F)cc2)[C@H](CO)N1C(=O)c1cccnc1	-2.45
Cc1ccccc1-c1ccc(C2[C@H]3CNC[C@@H]2N3C(=O)Nc2ccc(Cl)cc2)cc1 (stereo not given in full)	-3.57*!
COCC(=O)NC[C@H]1[C@H](c2ccc(-c3ccccc3)cc2)[C@@H](CO)N1C(C)=O	2.04
O=C(C1CCOCC1)N1CC(=O)N2[C@H](CO)[C@H](c3ccc(C#CC4CC4)cc3)[C@H]2C1	-1.16
COc1ccccc1C#Cc1ccc([C@H]2[C@@H](CO)N3CCCCN(CCC(F)(F)F)C[C@H]23)cc1	-12.3*
CC(C)NC(=O)N1CCCCN2[C@H](CO)[C@H](c3ccc(Br)cc3)[C@H]2C1	2.41
COc1cccc(-c2ccc([C@H]3[C@H]4CN(C(=O)c5ccc(F)cc5)CCCCN4[C@H]3CO)cc2)c1	1.38
COCC(=O)N1[C@H](C#N)[C@H](c2ccc(C#Cc3ccccc3F)cc2)[C@H]1CO	-2.25
O=C(NC[C@H]1N[C@H](CO)[C@@H]1c1ccccc1)c1ccccc1F	0.716
O=C(Cc1ccccc1)N1CC(=O)N2[C@H](CO)[C@H](c3ccc(C#Cc4ccccc4)cc3)[C@H]2C1	-1.27
N#C[C@H]1[C@H](c2ccc(-c3cccc(F)c3)cc2)[C@H](CO)N1C(=O)c1cccnc1	-5.95*
OC[C@H]1[C@@H](c2ccc(C3=CCCC3)cc2)[C@@H]2CN(Cc3ccncc3)CCCCN12	-0.898
SMILES	IDE exosite FP
N#C[C@H]1[C@H](c2ccc(-c3cccc(F)c3)cc2)[C@@H](CO)N1C(=O)c1cccnc1	1.34
C[C@H]1CC=CC[C@@H](c2ccccc2)NC(=O)[C@H](C)N(C)C(=O)c2ccccc2O1 (mixture of isomers)	0.867
O=C(c1ccc(F)cc1)N1CC(=O)N2[C@H](CO)[C@@H](c3ccc(/C=C/c4ccccc4)cc3)[C@@H]2C1	0.703
OC[C@H]1[C@@H](c2ccc(C#CC3CCCC3)cc2)[C@@H]2CN(CCC(F)(F)F)CCCCN12	3.83
CN1CCN(C(=O)C[C@H]2CC[C@@H]3[C@@H](COc4ccc(NC(=O)C5CCOCC5)cc4C(=O)N3C)O2)CC1	-1.12
O=C(NC1CCCC1)N1CCCCN2[C@H](C1)[C@H](c1ccc(-c3ccncc3)cc1)[C@@H]2CO	2.87
CCC(=O)N1CC(=O)N2[C@H](CO)[C@H](c3ccc(C#Cc4cccnc4)cc3)[C@@H]2C1	2.01
O=C(Cc1ccccc1)N1CC(=O)N2[C@H](CO)[C@H](c3ccc(-c4cccc(F)c4)cc3)[C@@H]2C1	0.836
O=C(Cc1ccccn1)N1CC(=O)N2[C@H](CO)[C@H](c3ccc(-c4ccccc4)cc3)[C@@H]2C1	-3.71*
CNC(=O)C[C@H]1CC[C@H]2[C@@H](COc3ccc(NC(=O)Nc4ccc(C#N)cc4)cc3C(=O)N2C)O1	-2.13
COc1ccc(-c2ccc([C@H]3[C@@H](CO)N4CCCCN(CC5CCOCC5)C[C@@H]34)cc2)cc1	0.852
CN(C)CC(=O)N1C[C@@H]2N[C@H](C1)C2c1ccc(C2=CCCCC2)cc1 (stereo not given in full)	0.699
O=S(=O)(Cc1ccccc1)N1CCCCN2[C@H](C1)[C@H](c1ccc(-c3ccccc3)cc1)[C@@H]2CO	2.83
CCCC#Cc1ccc([C@@H]2[C@H]3CN(C(=O)CN4CCOCC4)CC(=O)N3[C@H]2CO)cc1	4.21

Assay outcomes: PubChem, Broad Institute
